Data taken from PubChem BioAssay (NCI).
This is part of a sample that, as a whole, favours compounds with a hit. Of some 83,000 tested, about 20% had one in any assay.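 Percent growth is the endpoint: 0 to 100 indicates growth inhibition (40 means 60% inhibition), 0 means no net growth, and negative values indicate cell death.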 Values without a mark were called inactive. The source made the active and inactive calls. The calls were made as follows: active = growth percent below 10; inactive = the rest.

What was measured:
Assay in all cases: NCI-60 one-dose screen, 48 h (100 = growth as untreated, 0 = no growth, -100 = all killed)
Conditions in all cases: 10 µM unless noted
[1] = tested on: HCT-15 colon
[2] = tested on: HT29 colon
[3] = tested on: SNB-75 CNS
[4] = tested on: SNB-19 CNS
[5] = tested on: U251 CNS
[6] = tested on: PC-3 prostate
[7] = tested on: SK-MEL-5 melanoma
[8] = tested on: UACC-62 melanoma
[9] = tested on: LOX IMVI melanoma
[10] = tested on: SK-MEL-28 melanoma
[11] = tested on: EKVX NSCLC
[12] = tested on: SN12C renal
[13] = tested on: UO-31 renal
[14] = tested on: TK-10 renal
[15] = tested on: ACHN renal
[16] = tested on: CAKI-1 renal
[17] = tested on: CCRF-CEM leukemia
[18] = tested on: MOLT-4 leukemia
[19] = tested on: A498 renal

| Structure (SMILES) | growth [1] | growth [2] | growth [3] | growth [4] | growth [5] | growth [6] | growth [7] | growth [8] | growth [9] | growth [10] | growth [11] | growth [12] | growth [13] | growth [14] | growth [15] | growth [16] | growth [17] | growth [18] | growth [19] |
| --- | --- | --- | --- | --- | --- | --- | --- | --- | --- | --- | --- | --- | --- | --- | --- | --- | --- | --- | --- |
| CCOC(=O)c1c(Nc2ccccc2)nn2c(-c3cccs3)ccnc12 | 53.8% | 80.3% | 88.8% | 98.2% | 88.6% | 81% | 70.9% | 84.6% | 73.7% | 90.7% | 88.8% | 91% | 82.6% | 107% | 88.3% | 78.8% | 58.8% | 74.5% |  |
| NC(N)=Nc1ccc(Oc2cccc(Nc3ccc(Br)c(C(F)(F)F)c3)c2)cn1 | -68.3% (active) | -48.5% (active) | 9.31% (active) | -83.5% (active) | -79.6% (active) | -92% (active) | 16.9% | -76.9% (active) | -87.6% (active) | -32.1% (active) | -68.8% (active) | -87.7% (active) | 38.6% | 7.85% (active) | 1.96% (active) | -5.28% (active) | 0.633% (active) | -35.6% (active) | -25.1% (active) |
| N#Cc1c(Nc2ccccc2)nn2c(-c3ccc([N+](=O)[O-])cc3)ccnc12 | 99.3% | 103% | 102% | 100% | 99.8% | 103% | 88.6% | 93.3% | 93.7% | 100% | 99.5% | 104% | 84% | 98% | 102% | 91.9% | 104% | 105% |  |
| Cc1cc(C)c(N2C(=O)CC(Nc3ccc(Cl)cc3Cl)C2=O)c(C)c1 (centres undefined) | 102% | 107% | 93% | 98.5% | 104% | 94.8% | 103% | 91.4% | 96% | 102% | 102% | 98.2% | 85.9% | 109% | 103% | 87.6% | 105% | 103% |  |
| Cc1ccc(NC(=O)N[C@@H](Cc2cc(F)cc(F)c2)C(=O)NC2C(=O)N3C[C@H](O)C[C@H]3C(=O)N3CCCC[C@H]3C(=O)N[C@@H](CO)C(=O)N3C[C@H](C)C[C@H]3C(=O)O[C@H]2C)c(F)c1 (some centres undefined) | 106% | 42.8% | 27.4% | 27.1% | 29.3% | 20% | 21.5% | 30.9% | 28.1% | 47.4% | 40.7% | 22% | 90.7% | 107% | 107% | 82.9% | 35.1% | 54.5% |  |
| CCOC(=O)c1c(Nc2ccccc2)nn2c(-c3ccc(Cl)cc3)ccnc12 | 77.8% | 83.7% | 88% | 72.1% | 81.5% | 80.5% | 80.2% | 82.8% | 64.5% | 87.2% | 88.9% | 83.9% | 64.8% | 98.1% | 47.2% | 56.1% | 16.2% | 86% |  |
| c1ccc(C(c2nc3ncncc3[nH]2)N2CSc3nc4ncncc4n3C2)cc1 (centres undefined) | 80.4% | 42.7% | 45% | 96.9% | 92.1% | 78.2% | 85.1% | 27.5% | 13.2% | 98.4% | 94.4% | 87.5% | 70.9% | 48.9% | 81.9% | 41% | 32.1% | 23.8% | 96.5% |
| COc1cc(OC)c(S(N)(=O)=O)cc1C(=O)/C=C/c1ccc(Cl)cc1 | -41.6% (active) | 6.08% (active) | 27.1% | 15.8% | 3.73% (active) | 28.2% | 5.34% (active) | 18.6% | -50.4% (active) | 30.5% | 29.8% | 16% | 7.22% (active) | -5.25% (active) | 11.6% | 21.5% | 1.6% (active) | 3.62% (active) |  |
| C[C@@H]1C[C@H]2C(=O)O[C@@H](C)C(NC(=O)[C@H](Cc3cc(F)cc(F)c3)NC(=O)Nc3ccc(C4CC4)cc3F)C(=O)N3CCC[C@H]3C(=O)N3CCCC[C@H]3C(=O)N[C@@H](CO)C(=O)N2C1 (some centres undefined) | 14.1% | 25.4% | 31.5% | 27.9% | 29.8% | 11.5% | -15.9% (active) | 21.3% | 30.4% | 41.1% | 30.2% | 18.7% | 25.8% | 52.6% | 28.6% | 18.6% | 31.2% | 39.7% |  |
| O=C(Cn1cc(-c2ccccc2)nn1)Nc1nc(-c2ccc(Cl)cc2)cs1 | 94.4% | 102% | 103% | 94.7% | 105% | 101% | 94.5% | 76.1% | 101% | 108% | 98% | 96.2% | 91% | 76.1% | 112% | 107% | 103% | 97.8% | 80.7% |
| O=c1[nH]c(Sc2sc3ccc(Cl)cc3c2CBr)nc(=S)[nH]1 | 21.2% | 91.4% | 54% | 60.7% | 38.7% | 26.4% | 35.1% | 1.82% (active) | 25.9% | 28.4% | 40.2% | 41.8% | 19.9% | 46.2% | 26.7% | 13.7% | 18% | 17.5% | 5.73% (active) |
| CC1(COc2ccc3ncc(C#Cc4cncc(C(=O)Nc5cccc(C(F)(F)F)c5)c4)n3n2)COC1 | 86.1% | 82.1% | 63% | 82.8% | 91.3% | 95.5% | 79.4% | 72.9% | 65.6% | 86.8% | 101% | 61.9% | 58.2% | 128% | 72.4% | 81.7% | 88.4% | 84.9% |  |
| O=C(CSc1nc2ccccc2c(=O)n1-c1ccccc1)Nc1ccc(-c2nc3ccc([N+](=O)[O-])cc3[nH]2)cc1 | 61.3% | 79.3% | 82.5% | 81.8% | 87.6% | 69.7% | 91.4% | 51.9% | 37.8% | 82.6% | 93.5% | 72.4% | 76.9% | 127% | 88.2% | 78.2% | 22.1% | 20.4% | 77.8% |
| CCOC(=O)c1c(Nc2ccccc2)nn2c(-c3ccccc3)ccnc12 | 63.3% | 84.4% | 67.1% | 98.3% | 90.8% | 92.8% | 78.5% | 87.7% | 83% | 101% | 95.4% | 90.5% | 85.5% | 111% | 90.7% | 88.7% | 9.59% (active) | 87.1% |  |
| COc1ccccc1-n1cc(C#N)c(N)c1C(=O)c1ccc(Br)cc1 | 35.1% | 44.6% | 74.5% | 71.1% | 66.8% | 63.4% | 77.4% | 45.2% | 66.2% | 69% | 85.4% | 82.7% | 73% | 111% | 98.9% | 68.8% | 68.3% | 61.4% | 60.6% |
| COc1ccc(-c2nc3cc(Cl)c(Cl)cc3n2CC(=O)N=Nc2c(O)[nH]c3ccc(OC)cc23)cc1 | 43.7% | 55.2% | 65.3% | 80% | 77.8% | 63.8% | 61.2% | 53.4% | 7.13% (active) | 48.6% | 62.9% | 49.7% | 69.9% | 97.3% | 43.5% | 59.4% | 61.6% | 78.7% |  |
